According to PubChem BioAssay (Tox21):
Inconclusive results are not listed. Calls of active or inactive are those of the source. Unless noted, the call rests on the fitted dose curve; in most records, active means well fitted curve in the direction sought with a large enough effect in the repeat runs; inconclusive means weak or mixed curves; inactive means no such curve, though single readings can be large; an effect the other way counts as inactive or inconclusive.

Assays:
[1] = biological target: Nuclear receptor subfamily 1 group I member 3 (Homo sapiens) (UniProt Q14994); test: qHTS assay to identify small molecule antagonists of the constitutive androstane receptor (CAR) signaling pathway (AID 1224838); further: nearly all actives have a fitted effect of over 40% in size; further: potency means the concentration at half of the fitted maximal effect; on activity, negative = inhibition: on the % scale 0 is the no-effect control and ±100 the full control effect
Method in brief: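 Cell line: HepG2 double-stable for hCAR and CYP2B6-2.2kb reporter. Agonist: CITCO, 50 nM final. Compounds: 15 concentrations, 24 h, 37 C. Detection: ONE-Glo luminescence.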

[2] = biological target: Nuclear receptor subfamily 1 group I member 3 (Homo sapiens) (UniProt Q14994); test: qHTS assay to identify small molecule agonists of the constitutive androstane receptor (CAR) signaling pathway (AID 1224839); further: nearly all actives have a fitted effect of over 15% in size; further: potency means the concentration at half of the fitted maximal effect;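 on activation: HepG2 cells stably carrying human CAR and a CYP2B6 luciferase reporter; on the % scale 0 is the no-effect control and ±100 the full control effect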
Method in brief: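 HepG2 cells stably expressing hCAR and a CYP2B6-2.2kb luciferase reporter were treated with compounds at 15 concentrations plus 0.75 uM PK11195 (final) for 24 h at 37 C; luminescence was read after ONE-Glo addition.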

[3] = qHTS assay to identify small molecule agonists of the estrogen related receptor signaling pathway with the pleiotropic PPARgamma coactivator (PGC) from Tox21 10K library (AID 1224842); further: on the % scale 0 is the no-effect control and ±100 the full control effect; nearly all actives have a fitted effect of over 15% in size
Method in brief: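 PGC/ERR reporter cell line, 2,000 cells per well, incubated 6 h at 37 C before 23 nL compound in DMSO was added. After 18 h at 37 C, One-Glo luminescence read following 30 min at room temperature.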

[4] = qHTS assay to identify small molecule agonists of H2AX - cell viability counter screen (AID 1224847; calls by dose curve; further: nearly all actives have a fitted effect of over 30% in size; further: potency means the concentration at half of the fitted maximal effect)
Method in brief: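 Wild-type CHO-K1 cells (10% FBS medium) were plated overnight at 37C, exposed to compounds at 15 concentrations for 3 hr at 37C (0.76% DMSO final), and viability was read as CellTiter-Glo luminescence after 30 min at room temperature.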

[5] = qHTS assay to identify small molecule antagonists of the estrogen related receptor (ERR) signaling pathway from Tox21 library (AID 1224848); further: nearly all actives have a fitted effect of over 50% in size; further: potency means the concentration at half of the fitted maximal effect
Method in brief: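 ERR reporter cell line (from NTP) seeded 2,000 cells/well, rested 6 h at 37 C/5% CO2, then pin-dosed with compounds in DMSO. After 18 h at 37 C, ONE-Glo added; luminescence read after 30 min at room temperature.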

[6] = qHTS assay to identify small molecule agonists of the estrogen related receptor (ERR) signaling pathway from Tox21 library (AID 1224849; calls by dose curve; further: on the % scale 0 is the no-effect control and ±100 the full control effect; nearly all actives have a fitted effect of over 15% in size); details: ERR reporter cell line, ONE-Glo luciferase, 18 h; at 92.4 µM (top of the series) unless noted
Method in brief: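 Screening used an NTP-provided ERR luciferase cell line. Compounds in DMSO were added 6 h after seeding and left 18 h at 37 C before a 30 min ONE-Glo step and luminescence reading.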

[7] = qHTS RealTime-Glo MT Cell Viability Assay in HEK293 cells - 32 hour (AID 1224868); further: nearly all actives have a fitted effect of over 50% in size; further: potency means the concentration at half of the fitted maximal effect
Method in brief: (§1)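 Quantitative high-throughput screen of the Tox21 10K library in HEK293: cells and RealTime-Glo reagents plated together, compound added at 5 h, luminescence monitored through 40 h at 37 C.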

[8] = A CellTox Green Cytotoxicity Assay to monitor cytotoxicity in HEK293 cells - 0 hour (AID 1224869); further: on the % scale 0 is the no-effect control and ±100 the full control effect; nearly all actives have a fitted effect of over 50% in size
Method in brief: (§2)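 Fluorescence intensity, read at 0, 8, 16, 24, 32 and 40 h of compound treatment, reflected dye binding to DNA of dead HEK293 cells; compounds (23 nL, DMSO) were added 5 h after plating cells with reagent.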

[9] = qHTS RealTime-Glo MT Cell Viability Assay in HepG2 cells - 40 hour (AID 1224870); further: nearly all actives have a fitted effect of over 50% in size; further: potency means the concentration at half of the fitted maximal effect; on activity change, negative = cytotoxic: on the % scale 0 is the no-effect control and ±100 the full control effect
Method in brief: (§3)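 HepG2 cells (600/well) mixed with RealTime-Glo MT reagent, settled 5 h at 37 C/5% CO2 before compound addition. Nonlytic NanoLuc luminescence from viable-cell prosubstrate reduction read repeatedly during 40 h treatment at 37 C.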

[10] = qHTS RealTime-Glo MT Cell Viability Assay in HEK293 cells - 16 hour (AID 1224872); further: nearly all actives have a fitted effect of over 50% in size; further: potency means the concentration at half of the fitted maximal effect
Method in brief: as §1

[11] = qHTS RealTime-Glo MT Cell Viability Assay in HEK293 cells - 40 hour (AID 1224874); details: RealTime-Glo luminescence; max response: active compounds read low; further: nearly all actives have a fitted effect of over 50% in size; further: potency means the concentration at half of the fitted maximal effect
Method in brief: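 Viable HEK293 cells reduce a cell-permeant prosubstrate; the product diffuses out and is consumed by NanoLuc in the medium to give light. Compounds went in after a 5 h incubation and plates were read over the treatment course.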

[12] = biological target: Thyrotropin receptor (Homo sapiens) (UniProt P16473); test: qHTS assay to identify small molecule agonists of the thyroid stimulating hormone receptor (TSHR) signaling pathway (AID 1224843; calls by dose curve; further: on the % scale 0 is the no-effect control and ±100 the full control effect; nearly all actives have a fitted effect of over 45% in size)
Method in brief: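 TSHR-HEK293 cells in agonist mode, 30 min room-temperature step, then cAMP measured by competitive HTRF (cAMP-d2 with anti-cAMP cryptate) after 1 h at room temperature. Tested at 15 concentrations in triplicate.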

[13] = qHTS assay to identify small molecule agonists of the hypoxia (HIF-1) signaling pathway - cell viability counter screen (AID 1224844; calls by dose curve; further: nearly all actives have a fitted effect of over 50% in size; further: potency means the concentration at half of the fitted maximal effect)
Method in brief: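 Cells (HRE-bla ME-180, 2,000 per well) sat 5 hrs at 37C, got compound for 17 hrs, were read for CCF4-AM FRET, and were finally lysed with CellTiter-Glo for a 30 min room-temperature luminescence read.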

[14] = qHTS assay to identify small molecule agonists of H2AX (AID 1224845; active means well fitted activation curve with a large enough effect in the signal ratio in the repeat runs, not every such curve was filed as active; the % refers to the signal ratio; further: potency means the concentration at half of the fitted maximal effect)
Method in brief: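 Wild-type CHO-K1 cells, plated overnight, exposed 3hr at 37C to 15 concentrations (0.76% DMSO final). Lysed, then HTRF anti-pH2AX (S139) cryptate and anti-H2AX-d2 antibodies, 24 hr room temperature; 665/620 nm emission read.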

[15] = qHTS assay to identify small molecule agonists of the hypoxia (HIF-1) signaling pathway (AID 1224846; active means well fitted activation curve with a large enough effect in the signal ratio in the repeat runs, not every such curve was filed as active; the % refers to the signal ratio; further: on the % scale 0 is the no-effect control and ±100 the full control effect)
Method in brief: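 A low-serum medium (0.5% dialyzed FBS) holding 2,000 HRE-bla ME-180 cells per well is preincubated for 5 hrs, dosed with compounds by pintool, and kept a further 17 hrs at 37C, 5% CO2 before CCF4-AM FRET detection of beta-lactamase.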

[16] = qHTS RealTime-Glo MT Cell Viability Assay in HepG2 cells - 24 hour (AID 1224867); further: nearly all actives have a fitted effect of over 50% in size; further: potency means the concentration at half of the fitted maximal effect
Method in brief: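 Compound treatment began 5 h after plating HepG2 cells (600/well) with NanoLuc luciferase and prosubstrate. Plates stayed at 37 C for 40 h; luminescence was captured at six time points, 0 h through 40 h.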

[17] = A CellTox Green Cytotoxicity Assay to monitor cytotoxicity in HEK293 cells - 40 hour (AID 1224871); further: nearly all actives have a fitted effect of over 45% in size; further: potency means the concentration at half of the fitted maximal effect
Method in brief: as §2

[18] = qHTS RealTime-Glo MT Cell Viability Assay in HepG2 cells - 8 hour (AID 1224873); further: nearly all actives have a fitted effect of over 55% in size; further: potency means the concentration at half of the fitted maximal effect
Method in brief: as §3

[19] = qHTS assay to identify small molecule antagonists of the estrogen related receptor signaling pathway with the pleiotropic PPARgamma coactivator (PGC) from Tox21 10K library (AID 1224841; call rule not given here)
Method in brief: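 qHTS antagonist format: PGC/ERR cells, 2k/well, compound in DMSO by pin transfer after 6 h attachment, 18 h treatment at 37 C, One-Glo luminescence read at 30 min.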

Thyrotropin receptor (Homo sapiens), sequence (P16473 whole entry, looked up): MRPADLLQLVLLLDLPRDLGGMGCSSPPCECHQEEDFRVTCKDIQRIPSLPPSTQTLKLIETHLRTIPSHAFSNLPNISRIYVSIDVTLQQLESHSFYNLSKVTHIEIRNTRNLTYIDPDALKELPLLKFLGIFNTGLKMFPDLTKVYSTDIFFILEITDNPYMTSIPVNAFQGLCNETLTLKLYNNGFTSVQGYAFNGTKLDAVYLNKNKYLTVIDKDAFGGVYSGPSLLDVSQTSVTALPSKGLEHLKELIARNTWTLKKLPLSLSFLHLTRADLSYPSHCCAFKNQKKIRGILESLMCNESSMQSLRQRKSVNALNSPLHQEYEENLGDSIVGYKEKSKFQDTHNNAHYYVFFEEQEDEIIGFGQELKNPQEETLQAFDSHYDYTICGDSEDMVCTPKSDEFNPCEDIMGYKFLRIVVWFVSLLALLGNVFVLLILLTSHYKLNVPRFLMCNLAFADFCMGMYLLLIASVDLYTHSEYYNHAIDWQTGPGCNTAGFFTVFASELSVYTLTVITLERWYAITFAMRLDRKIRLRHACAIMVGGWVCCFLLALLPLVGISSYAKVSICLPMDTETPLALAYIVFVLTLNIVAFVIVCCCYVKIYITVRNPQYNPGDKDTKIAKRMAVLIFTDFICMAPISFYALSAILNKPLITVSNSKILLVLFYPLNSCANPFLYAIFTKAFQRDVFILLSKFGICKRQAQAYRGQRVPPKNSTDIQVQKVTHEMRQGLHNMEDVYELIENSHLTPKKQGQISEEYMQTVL
Nuclear receptor subfamily 1 group I member 3 (Homo sapiens), sequence (Q14994 whole entry, looked up): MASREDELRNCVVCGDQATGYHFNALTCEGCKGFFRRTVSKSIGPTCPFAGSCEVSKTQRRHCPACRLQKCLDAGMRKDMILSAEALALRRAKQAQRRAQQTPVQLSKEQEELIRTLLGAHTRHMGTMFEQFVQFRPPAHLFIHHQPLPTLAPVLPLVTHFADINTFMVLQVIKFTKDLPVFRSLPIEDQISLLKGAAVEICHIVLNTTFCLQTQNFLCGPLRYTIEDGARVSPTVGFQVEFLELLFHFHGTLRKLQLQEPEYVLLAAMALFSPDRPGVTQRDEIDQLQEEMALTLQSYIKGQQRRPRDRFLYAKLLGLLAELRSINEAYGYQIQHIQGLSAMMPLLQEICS

CC(O)(c1ccc(Cl)cc1)c1ccc(Cl)cc1
inactive: Potency [1] | Potency [3] | activity change, positive = activation [6] -43.9% | Potency [8] | Potency [9]
active: Potency [2] 15.4 µM | Potency [4] 56.6 µM | Potency [5] 61.1 µM | Potency [7] 24.5 µM | Potency [10] 38.9 µM | Potency [11] 24.5 µM

O=C(O)CN(CCCN(CC(=O)O)CC(=O)O)CC(=O)O
inactive: activity, negative = inhibition [1] -21.7% [at 19 µM] | activation [2] -1.05% [at 19 µM] | activation [12] -0.184% [at 19 µM] | activity change, negative = cytotoxicity [13] -18% [at 15.8 µM] | activation (H2AX phosphorylation) [14] 1.1% [at 31.6 µM] | activation [15] 1.13% [at 15.8 µM] | activity change, negative = cytotoxicity [4] 0.112% [at 31.6 µM] | activity change, negative = cytotoxicity [16] -3.25% [at 15.8 µM] | activity change, negative = cytotoxic [7] -12.4% [at 15.8 µM] | activity change, negative = cytotoxic [9] 22.2% [at 15.8 µM] | cytotoxicity increase [17] 0.268% [at 15.8 µM] | activity change, negative = cytotoxicity [10] -5.66% [at 15.8 µM] | viability change, negative = cytotoxic [18] -18.6% [at 15.8 µM] | max response [11] -7.68%

CCCCCN=C(N)N/N=C/c1c[nH]c2ccc(OC)cc12
inactive: Potency [2] | Potency [3] | activity change, positive = activation [6] -70.2% [at 42.5 µM]
active: Potency [1] 16.8 µM | Potency [4] 49.2 µM | Potency [5] 15 µM | Potency [16] 6.01 µM | Potency [7] 4.25 µM | Potency [9] 5.35 µM | Potency [17] 6.74 µM | Potency [10] 4.77 µM | Potency [18] 10.7 µM | Potency [11] 4.25 µM

CCOc1nc(F)cc2nc(S(=O)(=O)Nc3c(Cl)cccc3C(=O)OC)nn12
inactive: Potency [1] | Potency [2] | Potency [12] | Potency [14] | Potency [4] | Potency [16] | Potency [7] | Potency [8] | Potency [9] | Potency [17] | Potency [10] | max response [11] 9.81%

Cc1cc(F)ccc1-c1cc(N2CC[C@@H](O)[C@H]2CO)ncc1N(C)C(=O)C(C)(C)c1cc(C(F)(F)F)cc(C(F)(F)F)c1
inactive: Potency [1] | Potency [2] | Potency [12] | Potency [8]
active: Potency [13] 24.2 µM | Potency [14] 39.5 µM | Potency [4] 70.2 µM | Potency [7] 17.1 µM | Potency [9] 43 µM | Potency [17] 43 µM | Potency [10] 30.4 µM | Potency [11] 17.1 µM

Cc1cc(C)c(O)c(C(C)(C)C)c1
inactive: Potency [1] | Potency [2] | Potency [3] | Potency [13] | Potency [14] | Potency [5] | activity change, positive = activation [6] 1.52% | Potency [16] | Potency [7] | Potency [8] | Potency [9] | Potency [10] | max response [11] -8.82%
active: Potency [4] 113 µM | Potency [17] 34.7 µM

CCN(CC)c1ccc(N=Nc2ccccc2)cc1
active: Potency [2] 13.7 µM | Potency [4] 113 µM | Potency [7] 49 µM | Potency [10] 49 µM | Potency [11] 54.9 µM
inactive: Potency [1] | Potency [12] | Potency [16] | Potency [8] | Potency [9] | Potency [17] | Potency [18]

Nc1ccc(F)c([N+](=O)[O-])c1
active: Potency [19] 30.6 µM | Potency [5] 34.4 µM
inactive: Potency [1] | Potency [2] | Potency [3] | Potency [12] | Potency [13] | Potency [14] | Potency [15] | Potency [4] | activity change, positive = activation [6] -30.4% | Potency [7] | Potency [8] | Potency [9] | Potency [17] | Potency [10] | Potency [18] | max response [11] 4.61%
